Most compounds without a hit are left out; they make up all but 2.6% or so of the library.
AmpC nodet inh: inhibitors of E. coli AmpC beta-lactamase without detergent. AmpC nitrocefin hydrolysis, absorbance 480 nm, no detergent. Potency, µM (top dose mostly 28.7 µM), without a hit: at the highest dose activity change, negative = inhibition. hit rate 1.8% among 71,000; note: % of control where 0% means no effect
Target sequence (P00811 whole entry, looked up): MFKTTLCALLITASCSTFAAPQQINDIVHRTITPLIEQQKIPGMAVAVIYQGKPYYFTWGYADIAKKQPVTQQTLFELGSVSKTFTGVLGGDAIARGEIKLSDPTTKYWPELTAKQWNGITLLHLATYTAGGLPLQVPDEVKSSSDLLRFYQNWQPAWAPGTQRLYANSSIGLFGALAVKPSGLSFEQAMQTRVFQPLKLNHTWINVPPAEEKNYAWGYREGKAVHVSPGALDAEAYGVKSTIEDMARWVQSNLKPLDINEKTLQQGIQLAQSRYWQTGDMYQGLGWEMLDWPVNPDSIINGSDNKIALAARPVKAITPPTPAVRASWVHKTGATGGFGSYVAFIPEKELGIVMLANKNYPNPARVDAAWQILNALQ
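Enzyme, pH 7.0 phosphate. Compound titrations were pre-incubated with AmpC for 15 min at room temperature before nitrocefin (stock 800 uM) addition; product formation was recorded at 480 nm every 20 s for 4 min.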
Prx2 Sm inh: blocks S. mansoni peroxiredoxin 2 enzymatic activity | S. mansoni Prx2 activity coupled to TGR/GSH (TGR is thioredoxin glutathione reductase), NADPH fluorescence loss, qHTS | Potency, µM | hit rate 0.07% among 65,000 | AID 448
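Coupled assay in which S. mansoni TGR passes NADPH reducing equivalents via glutathione to Prx2, which reduces H2O2. Compounds were preincubated 15 min at room temperature with 25 nM TGR/50 nM Prx2 mix. Kinetic NADPH fluorescence loss (ex 365/em 450 nm) was monitored.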
AmpC inh det: blocks E. coli AmpC beta-lactamase in presence of detergent; purified AmpC, nitrocefin hydrolysis with detergent; Potency, µM (series often up to 28.7 µM), inactives show top-dose activity change, negative = inhibition; AID 584; P00811; hit rate 0.09% among 71,000; active = well fitted curve in the direction sought with a large enough effect; inconclusive = small, poorly fitted or top-dose-only effect; note: % is set by controls: 0 for no effect and ±100 for the full control effect
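E. coli AmpC (5.3 nM) in 20 mM phosphate pH 7.0 with 0.01% Triton X-100, preincubated 15 min RT with compound; nitrocefin (2 uL of 800 uM stock) hydrolysis followed by 480 nm absorbance every 20 s over 4 min.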
LT uptake inh: anthrax lethal toxin internalization inhibition; hit rate 0.67% among 70,000; Cells, anthrax lethal toxin internalization, FRET ratio (460/530); Potency, µM (titrated, usually from 40 µM), inactives show at the top dose activity change, negative = inhibition, hits mostly inhibitors; note: % is set by controls: 0 for no effect and ±100 for the full control effect; nearly all actives have a fitted effect of over 50% in size
Numbers without * were called inactive; [ ] = dose if it differs, or a comment. Unless noted, calls come from the whole dose curve. Potency is the fitted concentration of half-maximal effect.

For O=c1c2ccccc2sn1-c1ccc(S(=O)(=O)N2CCCCC2)cc1 the results were AmpC nodet inh -7%, Prx2 Sm inh >57, AmpC inh det -4% and LT uptake inh 0.16µM*.
CC(C)c1cc(C(=O)Nc2cc(Cl)ccc2O)no1 was read as AmpC nodet inh -25%, Prx2 Sm inh >57, AmpC inh det 1% and LT uptake inh inconclusive.
Screening COc1cccc(-c2ccc3ncnc(NCc4ccc(OC)cc4OC)c3c2)c1 returned AmpC nodet inh 7.9µM*, Prx2 Sm inh >57, AmpC inh det 13µM* and LT uptake inh inconclusive.
`Cc1cccc(-c2nc(CS(=O)CC(=O)NCC3CCCO3)c(C)o2)c1` (stereo not given) gave AmpC nodet inh 4µM*[single pt active], Prx2 Sm inh >57, AmpC inh det 11% and LT uptake inh -5%.
CNCCCC1c2ccccc2C=Cc2ccccc21 was read as AmpC nodet inh 1%[12.8 µM], Prx2 Sm inh >57, AmpC inh det -1%[12.8 µM] and LT uptake inh 4%[3.58 µM].
`COc1ccc2c(c1O)-c1cccc3c1[C@H](C2)N(C)CC3` gave AmpC nodet inh -4%, Prx2 Sm inh >57, AmpC inh det 0% and LT uptake inh inconclusive.
For CCOC(=O)C1CCCN(c2c(N3CCN(c4ccccn4)CC3)c(=O)c2=O)C1 (stereo not given) the results were AmpC nodet inh 4µM*[single pt active], Prx2 Sm inh >57, AmpC inh det 11% and LT uptake inh 1%.
Oc1ccc2cc(SSc3ccc4cc(O)ccc4c3)ccc2c1 was read as AmpC nodet inh 16µM*, AmpC inh det 0% and LT uptake inh inconclusive.
Screening O=C(NCCN1CCCC1)c1ccc(CS(=O)(=O)c2c(Cl)cccc2Cl)o1 returned AmpC nodet inh 4µM*[single pt active], Prx2 Sm inh >57, AmpC inh det 13% and LT uptake inh -9%.
Screening COc1cccc(-c2csc3nnc(SCC(=O)c4ccc(NC(C)=O)cc4)n23)c1 returned AmpC nodet inh 12%, Prx2 Sm inh >57, AmpC inh det -6% and LT uptake inh -8%.
O=C(c1cnn2ccccc12)N1CCCc2ccccc21 was read as AmpC nodet inh 4µM*[single pt active], Prx2 Sm inh >57, AmpC inh det 9% and LT uptake inh 11%.
For Cc1ncc(COP(=O)(O)O)c(C)c1O the results were AmpC nodet inh 5%[5.75 µM], Prx2 Sm inh >57, AmpC inh det -1%[5.75 µM] and LT uptake inh 0%[8 µM].
`Fc1ccc(C2CC(c3ccccc3)Nc3ncnn32)cc1` (stereo not given) gave AmpC nodet inh 4µM*[single pt active], Prx2 Sm inh >57, AmpC inh det 14% and LT uptake inh -11%.
For COc1cccc(C2CC(c3ccccc3Cl)Nc3nc(N)nn32)c1 (stereo not given) the results were AmpC nodet inh 64%, Prx2 Sm inh >57, AmpC inh det -3% and LT uptake inh -8%.
Screening Cc1nc(N(C)C)c2sc(=S)n(C)c2n1 returned AmpC nodet inh 4µM*[single pt active], Prx2 Sm inh >57, AmpC inh det 7% and LT uptake inh -5%.
CC12C=C(/C=C/c3ccc(Br)cc3)C(C)(C1)C(c1ccc(Br)cc1)CC2=O (stereo not given) was read as LT uptake inh -12%[8 µM].
`Cc1cccc(C2CC(c3ccc(Cl)cc3)Nc3nc(N)nn32)c1` (stereo not given) gave AmpC nodet inh 4µM*[single pt active], Prx2 Sm inh >57, AmpC inh det 12% and LT uptake inh -2%.
`O=C(CSc1nc2ccccc2s1)c1sc2sc3ccccc3[n+]2c1O` gave AmpC nodet inh 4µM*[single pt active], Prx2 Sm inh >57, AmpC inh det -7%[5.75 µM] and LT uptake inh inconclusive.
For Cc1ccccc1CS(=O)(=O)c1nnc([C@H](CC(C)C)NC(=O)OC(C)(C)C)o1 the results were AmpC nodet inh 10µM*, Prx2 Sm inh >57, AmpC inh det 7.9µM* and LT uptake inh inconclusive.
`CCn1cc(C(=O)NCc2ccc(Cl)cc2)c(=O)c2cc(S(=O)(=O)N3CCOCC3)ccc21` gave AmpC nodet inh 4µM*[single pt active], Prx2 Sm inh >57, AmpC inh det 14% and LT uptake inh -17%.
`COc1ccc(-c2cc(-c3cc(F)ccc3O)[nH]n2)cc1OC` gave AmpC nodet inh 78%, Prx2 Sm inh >57, AmpC inh det 4% and LT uptake inh 10µM*.
Screening N#Cc1ccc(CN2CCCC3(CCN(S(=O)(=O)c4ccccc4)CC3)C2)cc1 returned AmpC nodet inh 40%, Prx2 Sm inh >57, AmpC inh det -4% and LT uptake inh inconclusive.
Screening CO[C@@H](C)[C@](O)(C(=O)OC1=CCN2CC[C@H](O)[C@H]12)C(C)C returned AmpC nodet inh -3%, Prx2 Sm inh >57, AmpC inh det -3% and LT uptake inh -16%.
`COc1ccccc1NC(=O)Cn1nnc(-c2ccccc2NC(=O)c2cccs2)n1` gave AmpC nodet inh 7.9µM*, Prx2 Sm inh >57, AmpC inh det 2% and LT uptake inh -1%.
For CCn1c2ccccc2c2cc(CN3CCN(C(=O)c4ccco4)CC3)ccc21 the results were AmpC nodet inh 148%, AmpC inh det -6% and LT uptake inh inconclusive.
`Cc1cc(NC(=O)c2cccc(COc3ccc(Br)cc3)c2)no1` gave AmpC nodet inh 4µM*[single pt active], Prx2 Sm inh >57, AmpC inh det 29% and LT uptake inh inconclusive.
`O=C(c1ccc(CS(=O)(=O)c2ccccc2)o1)N1CCOCC1` gave AmpC nodet inh 2.5µM*[single pt active], Prx2 Sm inh >57, AmpC inh det 10% and LT uptake inh -14%.
CN(Cc1ccco1)c1ncnc2ccc(-c3ccccc3C#N)cc12 was read as AmpC nodet inh 72%, Prx2 Sm inh >57, AmpC inh det 8% and LT uptake inh inconclusive.
For COc1cccc(OC)c1C(=O)Nc1c(C)n(C)n(-c2ccccc2)c1=O the results were AmpC nodet inh 4%, Prx2 Sm inh >57, AmpC inh det 1% and LT uptake inh -10%.
For CC1C(=O)CC(c2ccccc2)N(C)C1c1ccccc1 (stereo not given) the results were AmpC nodet inh 4µM*[single pt active], Prx2 Sm inh >57, AmpC inh det 14% and LT uptake inh inconclusive.
For CCN(CC)S(=O)(=O)c1ccc(-c2nnc3sc4cccc(C)c4n23)cc1 the results were AmpC nodet inh 4µM*[single pt active], Prx2 Sm inh >57, AmpC inh det 14% and LT uptake inh inconclusive.
O=c1[nH]c(=O)n([C@@H]2C[C@H](O)[C@H](CO)O2)cc1I was read as AmpC nodet inh -4%[12.8 µM], Prx2 Sm inh >57, AmpC inh det -1%[12.8 µM] and LT uptake inh -6%[3.58 µM].
For Cc1nc2c(c(=O)n1Cc1ccccc1Cl)c1nc3ccccc3nc1n2Cc1ccco1 the results were AmpC nodet inh 6%, Prx2 Sm inh >57, AmpC inh det 0% and LT uptake inh 7.9µM*.

Screens as filed in PubChem.
